Values joined by “and” are separate entries in the source; they are usually repeats but may differ in a detail not shown here. Identical values can stand only once. Results filed as inconclusive are left out. Active and inactive are the calls of the source. Unless noted, calls follow the shape of the full dose curve.
Experiments:
[1] = Nuclear factor erythroid 2-related factor 2/antioxidant responsive element (Nrf2/ARE) small molecule agonists: qHTS cell viability counter screen in human keratinocytes (AID 1919968; active = well fitted curve in the direction sought with a large enough effect in the repeat runs; an effect the other way counts as inactive or inconclusive; also: nearly all actives have a fitted effect of over 55% in size; also: potency is read from the fitted curve at half-maximal effect)
In short: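 Cells of the KeratinoSens line were plated at 1,500 per well and left for 5 h before compound transfer from DMSO stocks. After a 23 h incubation (37 C, 5% CO2), CellTiter-Fluor was added. Signal was taken as fluorescence intensity 1 h later.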

[2] = Nuclear factor erythroid 2-related factor 2/antioxidant responsive element (Nrf2/ARE) small molecule agonists: luciferase reporter gene qHTS assay in human keratinocytes (AID 1919969); also: nearly all actives have a fitted effect of over 35% in size; also: potency is read from the fitted curve at half-maximal effect
[3] = biological target: Gonadotropin-releasing hormone receptor (Homo sapiens) (UniProt P30968); test: Human gonadotropin-releasing hormone receptor (GnRHR) small molecule agonists, calcium flux assay in GnRHR-HEK293 cells (AID 1920063); also: nearly all actives have a fitted effect of over 35% in size
Chain of Gonadotropin-releasing hormone receptor (Homo sapiens) (P30968 whole entry, looked up): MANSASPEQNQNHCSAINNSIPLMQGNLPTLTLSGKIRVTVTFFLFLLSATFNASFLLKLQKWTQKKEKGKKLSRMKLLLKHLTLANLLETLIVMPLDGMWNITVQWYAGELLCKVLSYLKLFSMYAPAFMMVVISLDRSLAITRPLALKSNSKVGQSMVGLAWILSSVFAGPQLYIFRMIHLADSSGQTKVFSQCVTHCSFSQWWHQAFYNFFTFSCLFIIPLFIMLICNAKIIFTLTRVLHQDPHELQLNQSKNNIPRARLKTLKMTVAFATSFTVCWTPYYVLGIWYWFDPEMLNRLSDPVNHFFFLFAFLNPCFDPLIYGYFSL
In short: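 Compounds dissolved in DMSO are pin-transferred onto dye-loaded GnRHR-HEK293 cells, which were seeded 18 h before at 37 C/5% CO2. Calcium signal is read as fluorescence intensity at 1 s intervals for 3 min.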

[4] = biological target: KiSS-1 receptor (Homo sapiens) (UniProt Q969F8); test: Human kisspeptin (KISS1R) small molecule agonists, calcium flux assay in KISS1R-HEK293 cells (AID 1920064; active = well fitted curve in the direction sought with a large enough effect in the repeat runs; an effect the other way counts as inactive or inconclusive)
Chain of KiSS-1 receptor (Homo sapiens) (Q969F8 whole entry, looked up): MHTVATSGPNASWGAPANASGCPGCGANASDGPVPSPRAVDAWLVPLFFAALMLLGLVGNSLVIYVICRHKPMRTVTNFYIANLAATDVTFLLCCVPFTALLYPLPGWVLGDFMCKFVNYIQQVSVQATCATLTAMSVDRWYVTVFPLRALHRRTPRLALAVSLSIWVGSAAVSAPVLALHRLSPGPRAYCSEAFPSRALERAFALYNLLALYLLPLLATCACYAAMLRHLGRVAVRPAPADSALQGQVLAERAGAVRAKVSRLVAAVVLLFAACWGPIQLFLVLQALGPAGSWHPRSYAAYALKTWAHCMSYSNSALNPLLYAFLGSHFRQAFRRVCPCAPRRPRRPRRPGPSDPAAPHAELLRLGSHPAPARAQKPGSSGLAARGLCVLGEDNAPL
In short: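 Cell line: HEK293, stable human KISS1R. Dye loading 1 h at 37 C after 18 h culture. Read: kinetic fluorescence, 480/540 nm, 3 min at 1 s intervals.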

[5] = G protein-coupled receptor (GPCR) small molecule agonists, calcium flux assay: HEK293 wild type cell line counter screen (AID 1920065)
In short: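 Tox21 10K compounds, 15 concentrations each in triplicate, pin-transferred in DMSO onto dye-loaded cells; kinetic read at 480/540 nm for 3 min, 1 s intervals.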

[6] = p53 small molecule agonists, cell-based qHTS assay with human liver microsomes (AID 1963577)
In short: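 Compounds act here after metabolic activation: human liver microsomes and NADPH, both at 0.5 mg/mL final, were co-added to p53RE-bla cells. Incubation ran 16 h at 37 C, followed by LiveBLAzer detection.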

[7] = p53 small molecule agonists, cell-based qHTS assay with rat liver microsomes (AID 1963578)
In short: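 Read-out is beta-lactamase reporter fluorescence (LiveBLAzer, 2 h, room temperature, dark) in p53RE-bla cells treated 16 h at 37 C with compound, rat liver microsomes and NADPH, both 0.5 mg/mL final.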

[8] = p53 small molecule agonists, cell-based qHTS assay with human liver microsomes: qHTS cell viability counter screen (AID 1963579); also: nearly all actives have a fitted effect of over 45% in size
In short: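 Cells carrying the p53 response-element beta-lactamase reporter are treated for 16 h at 37 C with test compounds in the presence of human liver microsomes and NADPH (both 0.5 mg/mL final); ATP-based CellTiter-Glo luminescence then reports viability.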

[9] = p53 small molecule agonists, cell-based qHTS assay with rat liver microsomes: qHTS cell viability counter screen (AID 1963580); also: nearly all actives have a fitted effect of over 45% in size
In short: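 Luminescent ATP readout (CellTiter-Glo, 30 min at room temperature) reports viability of p53RE-bla HCT-116 cells after 16 h at 37 C with test compounds under metabolic activation by rat liver microsomes and NADPH at 0.5 mg/mL final each.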

[10] = p53 small molecule agonists, cell-based qHTS assay: qHTS cell viability counter screen (AID 1963581); also: nearly all actives have a fitted effect of over 45% in size
In short: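 ATP content measured by luminescence in HCT-116 p53RE-bla cells treated 16 h at 37 C, same wells as the reporter screen.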

[11] = p53 small molecule agonists, cell-based qHTS assay (AID 1963582; active = well fitted activation curve with a large enough effect in the signal ratio in the repeat runs, not every such curve was filed as active; the % refers to the signal ratio)
In short: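 16 h compound exposure (37 C) of p53 response element–bla cells, preceded by 5 h recovery at 37 C/5% CO2; read-out via LiveBLAzer B/G FRET substrate, 2 h RT, fluorescence intensity.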

[12] = biological target: 5-hydroxytryptamine receptor 2A (Homo sapiens) (UniProt P28223); test: 5-hydroxytryptamine receptor 2A (HTR2A) small molecule agonists, cell-based qHTS assay (AID 1963587); also: nearly all actives have a fitted effect of over 30% in size
Chain of 5-hydroxytryptamine receptor 2A (Homo sapiens) (P28223 whole entry, looked up): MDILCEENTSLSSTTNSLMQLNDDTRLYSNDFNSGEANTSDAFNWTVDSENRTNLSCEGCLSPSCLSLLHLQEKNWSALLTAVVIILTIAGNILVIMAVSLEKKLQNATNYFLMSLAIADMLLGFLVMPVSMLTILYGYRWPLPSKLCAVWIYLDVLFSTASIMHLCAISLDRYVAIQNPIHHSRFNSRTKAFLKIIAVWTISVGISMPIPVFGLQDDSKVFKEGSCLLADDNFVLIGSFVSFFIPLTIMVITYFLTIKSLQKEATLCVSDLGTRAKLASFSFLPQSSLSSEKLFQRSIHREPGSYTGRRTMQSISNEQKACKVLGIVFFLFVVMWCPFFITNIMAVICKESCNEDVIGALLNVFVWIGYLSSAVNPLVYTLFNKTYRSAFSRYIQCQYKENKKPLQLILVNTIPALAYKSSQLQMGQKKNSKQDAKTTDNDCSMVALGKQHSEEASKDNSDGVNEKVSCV
In short: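 HTR2A-CHO cells, plated 18 h at 37 C/5% CO2, dye-loaded 1 h at 37 C; compounds in DMSO added by pin tool (agonist mode). Intracellular calcium flux read as kinetic fluorescence on FDSS over 2 min at 1 s intervals.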

[13] = biological target: Muscarinic acetylcholine receptor M1 (Homo sapiens) (UniProt P11229); test: Cholinergic receptor muscarinic 1 (CHRM1) small molecule antagonists, cell-based qHTS assay (AID 1963588); also: nearly all actives have a fitted effect of over 40% in size
Chain of Muscarinic acetylcholine receptor M1 (Homo sapiens) (P11229 whole entry, looked up): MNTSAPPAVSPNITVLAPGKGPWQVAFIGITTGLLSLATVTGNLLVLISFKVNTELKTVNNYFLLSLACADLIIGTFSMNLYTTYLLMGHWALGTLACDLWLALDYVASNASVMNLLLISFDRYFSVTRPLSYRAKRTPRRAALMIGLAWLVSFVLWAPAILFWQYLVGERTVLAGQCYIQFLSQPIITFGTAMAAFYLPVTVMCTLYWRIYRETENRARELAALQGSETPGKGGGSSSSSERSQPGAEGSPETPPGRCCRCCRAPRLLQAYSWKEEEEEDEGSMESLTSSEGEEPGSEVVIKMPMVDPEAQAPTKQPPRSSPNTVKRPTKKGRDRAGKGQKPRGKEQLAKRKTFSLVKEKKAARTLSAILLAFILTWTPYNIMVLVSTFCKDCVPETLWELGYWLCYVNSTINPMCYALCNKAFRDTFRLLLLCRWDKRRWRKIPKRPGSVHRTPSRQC
In short: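 Compounds were tested at 15 concentrations in three independent runs. Dye-loaded CHRM1-CHO cells were exposed 5 min at room temperature before stimulation by acetylcholine added at 50nM. Intracellular calcium was read kinetically on FDSS for 3 min.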

[14] = biological target: Muscarinic acetylcholine receptor M1 (Homo sapiens) (UniProt P11229); test: Cholinergic receptor muscarinic 1 (CHRM1) small molecule agonists, cell-based qHTS assay (AID 1963589); also: nearly all actives have a fitted effect of over 35% in size
In short: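 Homogeneous fluorescence calcium flux, agonist mode. Human M1-expressing CHO cells; compound dosed at 15 concentrations, three independent runs; signal sampled every 1 sec.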

[15] = cAMP Responsive Elements (CRE) small molecule agonists, cell-based qHTS assay (AID 1963590)
In short: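 HEK 293T cells stably bearing CRE-bla were plated at 2,000 cells per well and rested 18 h. Compounds, positive controls or DMSO were added for 3 h at 37 C. LiveBLAzer B/G substrate was then loaded for 2 h at room temperature.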

[16] = cAMP Responsive Elements (CRE) small molecule antagonists, cell-based qHTS assay (AID 1963591; active = well fitted inhibition curve with a large enough effect in the signal ratio in the repeat runs, not every such curve was filed as active; the % refers to the signal ratio)
In short: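 First, CRE-bla HEK293T cells settled 18 h at 37 C. Next, compound and 0.25 uM final NKH477 were applied for 3 h. Last, LiveBLAzer B/G substrate was loaded for 2 h at room temperature.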

[17] = biological target: Beta-2 adrenergic receptor (Homo sapiens) (UniProt P07550); test: Adrenergic beta2 receptor (ADRB2) small molecule antagonists, cell-based qHTS assay (AID 1963592); also: series mostly up to about 92 µM; nearly all actives have a fitted effect of over 50% in size
Chain of Beta-2 adrenergic receptor (Homo sapiens) (P07550 whole entry, looked up): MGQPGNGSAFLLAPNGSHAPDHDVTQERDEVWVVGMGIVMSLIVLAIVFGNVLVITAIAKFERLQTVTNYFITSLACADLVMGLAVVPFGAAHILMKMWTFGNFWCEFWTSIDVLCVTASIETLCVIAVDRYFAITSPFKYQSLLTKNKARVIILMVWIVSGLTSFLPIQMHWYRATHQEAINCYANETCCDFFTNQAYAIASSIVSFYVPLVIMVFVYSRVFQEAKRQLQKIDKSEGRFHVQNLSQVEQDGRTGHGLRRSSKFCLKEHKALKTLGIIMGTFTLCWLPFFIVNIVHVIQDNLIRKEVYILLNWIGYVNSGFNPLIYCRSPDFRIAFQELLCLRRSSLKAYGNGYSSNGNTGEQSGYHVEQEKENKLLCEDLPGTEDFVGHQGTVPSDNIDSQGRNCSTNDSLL
In short: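 Assay format: CHO-ADRB2 cells, 18-20hr seeding at 37C/5% CO2, then compound plus 1nM isoproterenol agonist mix for 0.5hr RT. Homogeneous time-resolved fluorescence cAMP detection after 1hr, expressed as 665/615 nm ratio.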

[18] = biological target: Beta-2 adrenergic receptor (Homo sapiens) (UniProt P07550); test: Adrenergic beta2 receptor (ADRB2) small molecule agonists, cell-based qHTS assay (AID 1963593);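 also: CHO cells stably overexpressing human ADRB2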
In short: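 CHO cells stably over-expressing ADRB2 were plated overnight at 37C, then dosed with compounds plus a stimulation mix containing 100uM IBMX and 25uM Ro-20-1724 for 0.5hr at room temperature. cAMP was measured by HTRF competition, 1hr.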

[19] = biological target: D(2) dopamine receptor (Homo sapiens) (UniProt P14416); test: Dopamine D2 receptor (DRD2) small molecule agonists, cell-based qHTS assay (AID 1963594); also: nearly all actives have a fitted effect of over 35% in size
Chain of D(2) dopamine receptor (Homo sapiens) (P14416 whole entry, looked up): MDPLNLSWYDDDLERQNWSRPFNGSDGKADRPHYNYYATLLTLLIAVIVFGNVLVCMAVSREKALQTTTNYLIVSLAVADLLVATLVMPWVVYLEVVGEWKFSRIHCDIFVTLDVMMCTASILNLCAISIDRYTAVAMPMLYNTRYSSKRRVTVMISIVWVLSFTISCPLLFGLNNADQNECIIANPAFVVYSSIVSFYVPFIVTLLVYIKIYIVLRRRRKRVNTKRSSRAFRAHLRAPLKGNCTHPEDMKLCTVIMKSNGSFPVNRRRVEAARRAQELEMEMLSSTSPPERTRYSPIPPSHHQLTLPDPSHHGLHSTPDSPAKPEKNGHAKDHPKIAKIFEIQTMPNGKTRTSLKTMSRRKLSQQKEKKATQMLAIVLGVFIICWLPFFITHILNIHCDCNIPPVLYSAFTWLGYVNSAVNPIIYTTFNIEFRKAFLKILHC
In short: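 HEK293 cells stably expressing DRD2 were cultured 24 h at 37 C, then given Ro20-1724 (0.1 mM final) and compounds for 10 min at room temperature. NKH477 (200nM) was then added for 30 min. cAMP was read by HTRF.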

[20] = biological target: D(2) dopamine receptor (Homo sapiens) (UniProt P14416); test: Dopamine D2 receptor (DRD2) small molecule antagonists, cell-based qHTS assay (AID 1963595; active = well fitted inhibition curve with a large enough effect in the signal ratio in the repeat runs, with a control signal flat; the % refers to the signal ratio)
In short: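 In this cell-based antagonist screen, compounds act for 10 min at room temperature before a 30 min challenge with 12 nM quinpirole and 200 nM NKH477. cAMP is quantified by HTRF competition in DRD2-HEK293 cells containing 0.1 mM Ro20-1724.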

Measured: Potency

CCC(C)c1ccccc1 (stereo unspecified)
inactive: [1] | [2] | [3] | [4] | [5] | [6] | [7] | [8] | [9] | [10] | [11] | [12] | [13] | [14] | [15] | [16] | [17] | [18] | [19] | [20]

CCCCCCCCCCCCCCC(=O)O
inactive: [1] | [2] | [3] | [4] | [5] | [6] | [7] | [8] | [9] | [10] | [11] | [13] | [14] | [15] | [16] | [17] | [19]

CC(C)CCCCCCCCCCCCCCC(=O)O
inactive: [1] | [2] | [3] | [4] | [5] | [6] | [7] | [8] | [9] | [10] | [11] | [12] | [13] | [14] | [15] | [16] | [17] | [18] | [19] | [20]

O=C(/C=C/c1ccccc1)OCc1ccccc1
inactive: [1] | [2] | [3] | [4] | [5] | [6] | [7] | [8] | [9] | [10] | [11] | [12] | [13] | [14] | [15] | [16] | [17] | [19] | [20]

CCCCCCCCCOS(=O)(=O)O
inactive: [1] | [2] | [3] | [4] | [5] | [6] | [7] | [8] | [9] | [10] | [11] | [12] | [13] | [14] | [15] | [16] | [17] | [18] | [19] | [20]

O=Cc1ccc([N+](=O)[O-])cc1
inactive: [1] | [2] | [3] | [4] | [5] | [6] | [7] | [8] | [9] | [10] | [11] | [12] | [13] | [14] | [15] | [16] | [17] | [19]

CCCCC(CC)COP(=O)(OCC(CC)CCCC)OCC(CC)CCCC (stereo unspecified)
inactive: [1] | [2] | [3] | [4] | [5] | [6] | [7] | [8] | [9] | [10] | [11] | [13] | [14] | [15] | [16] | [17] | [18] | [19]

O=c1cc(CO)occ1O
inactive: [1] | [2] | [3] | [4] | [5] | [6] | [7] | [8] | [9] | [10] | [11] | [12] | [13] | [14] | [15] | [16] | [18] | [19] | [20]

CN1CCc2cccc3c2[C@H]1Cc1ccc(O)c(O)c1-3
active: [1] 30.9 µM and 22.8 µM
inactive: [2] | [3] | [4] | [5] | [6] | [7] | [8] | [9] | [10] | [11] | [12] | [13] | [14] | [15] | [16] | [20]

O=C(O)C[C@H](NC(=O)OCc1ccccc1)C(=O)O
inactive: [1] | [2] | [3] | [4] | [5] | [6] | [7] | [8] | [9] | [10] | [11] | [12] | [13] | [14] | [15] | [16] | [17] | [19] | [20]

c1ccsc1
inactive: [1] | [2] | [3] | [4] | [5] | [6] | [7] | [8] | [9] | [10] | [11] | [12] | [13] | [14] | [15] | [16] | [17] | [18] | [19] | [20]

CC(C)Oc1ccc2c(=O)c(-c3ccccc3)coc2c1
active: [2] 376 nM and 266 nM
inactive: [1] | [3] | [4] | [5] | [6] | [7] | [8] | [9] | [10] | [11] | [15] | [16] | [17] | [18] | [19] | [20]

N#CC1(O)CCCCC1
inactive: [1] | [3] | [4] | [5] | [6] | [7] | [8] | [9] | [10] | [11] | [12] | [13] | [14] | [15] | [16] | [17] | [18] | [19] | [20]
active: [2] 61.6 µM

CC(C)(C)C1CCCCC1O (stereo unspecified)
inactive: [1] | [2] | [3] | [4] | [5] | [6] | [7] | [8] | [9] | [10] | [11] | [12] | [13] | [14] | [15] | [16] | [17] | [19] | [20]

CC(C)CC(=O)O
inactive: [1] | [2] | [3] | [4] | [5] | [6] | [7] | [8] | [9] | [10] | [11] | [12] | [14] | [15] | [16] | [17] | [19] | [20]

From PubChem BioAssay (Tox21)
